The text below walks through data of PubChem BioAssay (NCI).

Among the test systems are SR leukemia; OVCAR-8 ovarian; OVCAR-5 ovarian; OVCAR-4 ovarian; SK-OV-3 ovarian; IGROV1 ovarian; OVCAR-3 ovarian; HS 578T breast; NCI/ADR-RES ovarian.
Common to all, as to assay: NCI-60 one-dose screen, 48 h (100 = growth as untreated, 0 = no growth, -100 = all killed)
Common to all, as to settings: 10 µM unless noted

About 83,000 compounds went through this panel and 20% of them were active in at least one assay; those are over-represented in the sample as a whole.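 Note: values are percent growth. 100 is the growth of untreated cells, values between 100 and 0 indicate rising inhibition; between -100 and 0 indicates cell death.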 Values without a mark were called inactive. Active and inactive are the calls of the source. How the source made its calls: active means growth percent below 10; inactive means the rest.

With `Cc1ccc(S(=O)(=O)NCCNc2cc(-c3cn(C(C)(C)C)nc3-c3cccc(O)c3)ccn2)cc1`, the growth in the assay on SR leukemia is 51.7%; in the assay on OVCAR-8 ovarian it was 79%; in the assay with OVCAR-5 ovarian, 80%; in the assay on OVCAR-4 ovarian it was 67.3%; in the assay on SK-OV-3 ovarian it was 91.4%; with IGROV1 ovarian, 75.2%. The growth is 81.7% in the assay with OVCAR-3 ovarian, 76.6% in the assay on HS 578T breast and 67% with NCI/ADR-RES ovarian.
Regarding `CCOC(=O)C1C(=O)C=C(c2ccc(OC)cc2)CC1c1sc(N(C)Cc2ccccc2)nc1Cl` (stereo not given), the growth is 81% in the assay on SR leukemia; 80.9% with OVCAR-8 ovarian; 86.2% in the assay with OVCAR-5 ovarian; 78.2% in the assay on OVCAR-4 ovarian; 90% in the assay with SK-OV-3 ovarian; 104% in the assay with IGROV1 ovarian. The growth in the assay with OVCAR-3 ovarian was 87.5%; in the assay on HS 578T breast, 49.2%; in the assay on NCI/ADR-RES ovarian it was 88.2%.
With `CCOC(=O)c1cc(C(=O)c2cc(OC)c(OC)c(OC)c2)n2c1ccc1ccccc12`, the growth with SR leukemia is 10.8%; in the assay with OVCAR-8 ovarian, 32.7%; in the assay with OVCAR-5 ovarian, 46.5%; in the assay on OVCAR-4 ovarian it was 40.8%; in the assay on SK-OV-3 ovarian, 34.7%; with IGROV1 ovarian, 31.4%. The growth with OVCAR-3 ovarian was -17.3% (active); with HS 578T breast, 11.6%; with NCI/ADR-RES ovarian, 18%.
Turning to `c1cc(C2=N[C@@H]3c4ccccc4C[C@@H]3O2)nc(C2=N[C@@H]3c4ccccc4C[C@@H]3O2)c1`, the growth with SR leukemia was 101%; in the assay on OVCAR-8 ovarian, 106%; with OVCAR-5 ovarian it was 98.3%; in the assay with OVCAR-4 ovarian, 99.6%; in the assay with SK-OV-3 ovarian, 117%; in the assay with IGROV1 ovarian, 104%. In addition, the growth in the assay with OVCAR-3 ovarian is 109%; with HS 578T breast it was 98.2%; with NCI/ADR-RES ovarian, 98.7%.
`CC12CCC3C4(C)COC(c5ccco5)OC4CCC3(C)C1CC(C1=CCOC1=O)O2` (stereo not given): the growth with SR leukemia is 95.7%; with OVCAR-8 ovarian it was 108%; with OVCAR-5 ovarian it was 99.8%; in the assay on OVCAR-4 ovarian it was 103%; with SK-OV-3 ovarian, 121%; in the assay on IGROV1 ovarian, 93.8%. Also, the growth with OVCAR-3 ovarian was 105%; in the assay with HS 578T breast it was 107%; in the assay with NCI/ADR-RES ovarian it was 98.5%.
As to `COc1cc2c(cc1OCCCCCn1c3ccccc3c3ccccc31)N=C[C@@H]1CCCN1C2=O`, the growth in the assay on SR leukemia is -54.5% (active); in the assay with OVCAR-8 ovarian, -30.6% (active); with OVCAR-5 ovarian, -50% (active); with OVCAR-4 ovarian, -7.21% (active); in the assay on SK-OV-3 ovarian, -47.4% (active); in the assay on IGROV1 ovarian, -68.9% (active). The growth is -80.5% (active) with OVCAR-3 ovarian, -63.4% (active) in the assay on HS 578T breast and -6.33% (active) in the assay on NCI/ADR-RES ovarian.
Consider `CCCCNC(=O)Oc1ccc(/C(=C(\C)c2ccccc2)c2ccc(OCCN(CC)CC)cc2)cc1`, for which the growth in the assay on SR leukemia is 14.5%; with OVCAR-8 ovarian it was 77%; with OVCAR-5 ovarian, 77.7%; in the assay on OVCAR-4 ovarian, 79.7%; in the assay with SK-OV-3 ovarian it was 74.5%; in the assay with IGROV1 ovarian, 77.2%. Also, the growth in the assay with OVCAR-3 ovarian is 75.1%; in the assay on HS 578T breast, 39.8%; with NCI/ADR-RES ovarian it was 84.4%.
`CC(C)(C)n1cc(-c2ccnc(NCCCNS(=O)(=O)c3ccc(Cl)cc3)c2)c(-c2cccc(O)c2)n1`: the growth was -34.5% (active) in the assay with SR leukemia; 6.22% (active) with OVCAR-8 ovarian; -20.5% (active) in the assay with OVCAR-5 ovarian; 23.4% with OVCAR-4 ovarian; 37.4% in the assay on SK-OV-3 ovarian; 8.56% (active) in the assay on IGROV1 ovarian. The growth in the assay on OVCAR-3 ovarian is 4.31% (active); in the assay with HS 578T breast, -12.2% (active); in the assay with NCI/ADR-RES ovarian, 12.2%.
For the compound `Clc1cc(Cl)c2nc(-c3ccc(-c4ccc(/C=N/NC5=NCCN5)cc4)s3)cn2c1`, the growth with SR leukemia is 11.2%; with OVCAR-8 ovarian, 97.9%; in the assay with OVCAR-5 ovarian, 104%; in the assay on OVCAR-4 ovarian it was 85.6%; in the assay with IGROV1 ovarian it was 84.3%; in the assay with OVCAR-3 ovarian, 97.9%. Moreover, the figures for the growth with HS 578T breast and in the assay on NCI/ADR-RES ovarian were 86.6% and 97.7%, respectively.
For `COc1ccc(NC(=O)CSc2nc(-c3ccc(OC)c(OC)c3)cc(-c3cc(OC)c(OC)c(OC)c3)n2)cc1`, the growth was 104% in the assay with SR leukemia; 94.2% with OVCAR-8 ovarian; 99.1% in the assay with OVCAR-5 ovarian; 106% in the assay on OVCAR-4 ovarian; 109% with SK-OV-3 ovarian; 122% in the assay on IGROV1 ovarian. Moreover, the growth in the assay on OVCAR-3 ovarian was 114%; in the assay with HS 578T breast, 90.8%; with NCI/ADR-RES ovarian it was 98.7%.
Take `CC(C)(C)n1cc(-c2ccnc(NCCCNS(=O)(=O)c3ccc(F)cc3)c2)c(-c2cccc(O)c2)n1`: the growth in the assay on SR leukemia is 13.8%; with OVCAR-8 ovarian, 51.5%; with OVCAR-5 ovarian it was 65%; with OVCAR-4 ovarian it was 53.9%; in the assay on SK-OV-3 ovarian, 83.8%; in the assay with IGROV1 ovarian it was 51.1%. The growth with OVCAR-3 ovarian is 56.1%; in the assay on HS 578T breast it was 52.4%; with NCI/ADR-RES ovarian, 53%.
Take `Cc1ccc(S(=O)(=O)Nc2c(Br)cc(Br)cc2C(N)=O)cc1`: the growth is 111% with SR leukemia; 105% with OVCAR-8 ovarian; 99.1% with OVCAR-5 ovarian; 114% with OVCAR-4 ovarian; 106% with SK-OV-3 ovarian; 104% in the assay with IGROV1 ovarian. Moreover, the values for the growth in the assay on OVCAR-3 ovarian, in the assay with HS 578T breast and in the assay on NCI/ADR-RES ovarian were 112%, 106% and 99.4%, respectively.
For `Cc1ccc(C(=O)NCCCNc2nccc(-n3ccc4cccnc43)n2)cc1`, the growth was 92.7% in the assay on SR leukemia; 100% with OVCAR-8 ovarian; 89.8% in the assay on OVCAR-5 ovarian; 96.3% in the assay on OVCAR-4 ovarian; 106% with SK-OV-3 ovarian; 88.6% in the assay on IGROV1 ovarian. The growth is 105% in the assay with OVCAR-3 ovarian, 101% in the assay on HS 578T breast and 92.3% with NCI/ADR-RES ovarian.
Turning to `O=S(=O)(NCCCNc1nccc(-n2ccc3cccnc32)n1)c1ccc(Br)cc1`, the growth in the assay on SR leukemia is 112%; in the assay on OVCAR-8 ovarian it was 103%; in the assay on OVCAR-5 ovarian, 107%; with OVCAR-4 ovarian, 99.3%; in the assay with SK-OV-3 ovarian it was 113%; in the assay with IGROV1 ovarian, 108%. Also, the growth with OVCAR-3 ovarian was 112%; in the assay with HS 578T breast, 103%; with NCI/ADR-RES ovarian, 101%.
